Data published in the supplement of paper PMC10849652.
The full data set covers some 7,900 targets. This sample favours those with a hit. About 0.6% of all pairs of compound and target were hits.

How the values were obtained:
Experiment in all cases: log2 fold change, soluble protein after heating vs DMSO (PISA); higher = thermal stabilisation; K562 cells, 10 uM, 30 min; active = over 0.2 and 3.5 SD of the protein, either way, in both replicates (recomputed)
saracatinib = compound: CN1CCN(CCOc2cc(OC3CCOCC3)c3c(Nc4c(Cl)ccc5c4OCO5)ncnc3c2)CC1 [saracatinib]
Method in brief: (§1)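 Soluble protein was quantified by TMTpro 16plex LC-MS/MS after channel sums were equalised. It was obtained as the supernatant after 21,000xg for 90 min from pooled aliquots of K562 cells (2×10^6 cells/mL, 10 μM compound, 30 min) heated for 3 min across 48°C-58°C and extracted in PBS with 0.5% NP-40 at 4°C. Thermal stability values are relative to control samples and come from duplicates. They are given as log2 fold changes.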

sotrastaurin = compound: CN1CCN(c2nc(C3=C(c4c[nH]c5ccccc45)C(=O)NC3=O)c3ccccc3n2)CC1 [sotrastaurin]
Method in brief: as §1

alvocidib = compound: CN1CC[C@H](c2c(O)cc(O)c3c(=O)cc(-c4ccccc4Cl)oc23)[C@H](O)C1 [alvocidib]
Method in brief: as §1

Tubastatin A = compound: CN1CCc2c(c3ccccc3n2Cc2ccc(C(=O)NO)cc2)C1 [Tubastatin A]
Method in brief: as §1

[1] = compound: CNC(=O)C1=CC=CC=C1NC2=NC(=NC=C2Cl)NC3=C(C=C(C=C3)N4CCOCC4)OC
Method in brief: as §1

defactinib = compound: CNC(=O)c1ccc(Nc2ncc(C(F)(F)F)c(NCc3nccnc3N(C)S(C)(=O)=O)n2)cc1 [defactinib]
Method in brief: as §1

rucaparib = compound: CNCc1ccc(-c2[nH]c3cc(F)cc4c3c2CCNC4=O)cc1 [rucaparib]
Method in brief: as §1

[2] = compound: CNc1nc(-c2ccc3c(N)n[nH]c3c2)cc(N2C[C@@H](C(=O)NC3CCCCC3)CC[C@H]2C)n1
Method in brief: as §1

encorafenib = compound: COC(=O)N[C@@H](C)CNc1nccc(-c2cn(C(C)C)nc2-c2cc(Cl)cc(NS(C)(=O)=O)c2F)n1 [encorafenib]
Method in brief: as §1

[3] = compound: COC(=O)[C@H](CCSC)NC(=O)C1=C(C=C(C=C1)NC[C@H](CS)N)C2=CC=CC=C2
Method in brief: as §1

[4] = compound: COC1=CC=C(C=C1)CN2C=CC3=C2C=C(C=C3)C(=O)NO
Method in brief: as §1

filanesib = compound: CON(C)C(=O)N1N=C(c2cc(F)ccc2F)S[C@@]1(CCCN)c1ccccc1 [filanesib]
Method in brief: as §1

zotarolimus = compound: CO[C@H]1C[C@@H]2CC[C@@H](C)[C@@](O)(O2)C(=O)C(=O)N2CCCC[C@H]2C(=O)O[C@H]([C@H](C)C[C@@H]2CC[C@H](n3cnnn3)[C@H](OC)C2)CC(=O)[C@H](C)/C=C(\C)[C@@H](O)[C@@H](OC)C(=O)[C@H](C)C[C@H](C)/C=C/C=C/C=C/1C [zotarolimus]
Method in brief: as §1

idasanutlin = compound: COc1cc(C(=O)O)ccc1NC(=O)[C@@H]1N[C@@H](CC(C)(C)C)[C@](C#N)(c2ccc(Cl)cc2F)[C@H]1c1cccc(Cl)c1F [idasanutlin]
Method in brief: as §1

alisertib = compound: COc1cc(Nc2ncc3c(n2)-c2ccc(Cl)cc2C(c2c(F)cccc2OC)=NC3)ccc1C(=O)O [alisertib]
Method in brief: as §1

[5] = compound: COc1cc2nc(-c3cc(F)ccc3O)nc(N[C@@H]3CNC[C@H]3C(C)(C)O)c2cc1OC
Method in brief: as §1

gefitinib = compound: COc1cc2ncnc(Nc3ccc(F)c(Cl)c3)c2cc1OCCCN1CCOCC1 [gefitinib]
Method in brief: as §1

[6] = compound: COc1cccc2cc(-c3nc([C@H]4CC[C@H](C(=O)O)CC4)n4ncnc(N)c34)[nH]c12
Method in brief: as §1

lapatinib = compound: CS(=O)(=O)CCNCc1ccc(-c2ccc3ncnc(Nc4ccc(OCc5cccc(F)c5)c(Cl)c4)c3c2)o1 [lapatinib]
Method in brief: as §1

pictilisib = compound: CS(=O)(=O)N1CCN(Cc2cc3nc(-c4cccc5[nH]ncc45)nc(N4CCOCC4)c3s2)CC1 [pictilisib]
Method in brief: as §1

Measured: log2 fold change

KTN1 (UniProt Q86UP2)
Sequence of UniProt Q86UP2 (Q86UP2 whole entry, looked up): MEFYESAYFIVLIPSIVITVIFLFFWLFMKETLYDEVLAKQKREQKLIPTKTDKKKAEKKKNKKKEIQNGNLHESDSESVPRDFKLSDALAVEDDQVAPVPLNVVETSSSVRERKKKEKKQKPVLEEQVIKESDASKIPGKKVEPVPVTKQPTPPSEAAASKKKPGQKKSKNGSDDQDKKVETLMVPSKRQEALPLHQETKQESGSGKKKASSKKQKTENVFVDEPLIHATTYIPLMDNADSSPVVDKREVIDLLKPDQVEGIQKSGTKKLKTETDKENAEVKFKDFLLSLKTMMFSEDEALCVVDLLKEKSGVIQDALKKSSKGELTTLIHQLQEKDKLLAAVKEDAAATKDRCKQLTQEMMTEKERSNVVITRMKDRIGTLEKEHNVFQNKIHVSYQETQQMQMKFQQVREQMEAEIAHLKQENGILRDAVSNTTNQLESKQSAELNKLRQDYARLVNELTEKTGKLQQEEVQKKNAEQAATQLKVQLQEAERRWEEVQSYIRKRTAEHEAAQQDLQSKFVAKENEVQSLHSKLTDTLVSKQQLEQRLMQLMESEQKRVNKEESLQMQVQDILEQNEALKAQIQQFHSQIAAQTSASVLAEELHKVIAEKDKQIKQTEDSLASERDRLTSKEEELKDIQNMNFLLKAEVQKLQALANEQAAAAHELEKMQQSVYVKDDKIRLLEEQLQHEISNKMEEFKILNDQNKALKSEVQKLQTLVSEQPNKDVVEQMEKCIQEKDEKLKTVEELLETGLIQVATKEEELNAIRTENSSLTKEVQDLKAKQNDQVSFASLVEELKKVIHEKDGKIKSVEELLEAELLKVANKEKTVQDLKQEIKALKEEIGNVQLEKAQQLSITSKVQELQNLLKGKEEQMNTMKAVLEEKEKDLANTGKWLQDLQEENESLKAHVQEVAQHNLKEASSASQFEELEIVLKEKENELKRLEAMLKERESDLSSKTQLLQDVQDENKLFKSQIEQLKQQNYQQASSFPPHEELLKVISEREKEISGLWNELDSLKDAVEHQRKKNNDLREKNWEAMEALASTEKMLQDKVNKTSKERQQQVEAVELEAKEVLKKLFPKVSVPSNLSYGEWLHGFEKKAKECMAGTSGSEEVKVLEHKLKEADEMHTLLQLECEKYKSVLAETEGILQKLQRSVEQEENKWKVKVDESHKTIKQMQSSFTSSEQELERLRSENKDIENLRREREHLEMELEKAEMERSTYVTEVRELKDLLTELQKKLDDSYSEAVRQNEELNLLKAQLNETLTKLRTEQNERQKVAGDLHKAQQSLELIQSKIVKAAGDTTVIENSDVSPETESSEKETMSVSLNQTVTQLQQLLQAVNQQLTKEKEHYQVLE
inactive: saracatinib 0.001 | sotrastaurin -0.07 | alvocidib 0.109 | Tubastatin A 0.032 | [1] -0.12 | defactinib 0.109 | rucaparib 0.155 | [2] -0.079 | encorafenib 0.137 | [3] -0.053 | [4] 0.023 | filanesib 0.146 | zotarolimus 0.034 | idasanutlin 0.004 | alisertib 0.032 | [5] -0.001 | gefitinib -0.08 | [6] -0.116 | lapatinib -0.038 | pictilisib -0.086

IRAK4 (UniProt Q9NWZ3)
Sequence of UniProt Q9NWZ3 (Q9NWZ3 whole entry, looked up): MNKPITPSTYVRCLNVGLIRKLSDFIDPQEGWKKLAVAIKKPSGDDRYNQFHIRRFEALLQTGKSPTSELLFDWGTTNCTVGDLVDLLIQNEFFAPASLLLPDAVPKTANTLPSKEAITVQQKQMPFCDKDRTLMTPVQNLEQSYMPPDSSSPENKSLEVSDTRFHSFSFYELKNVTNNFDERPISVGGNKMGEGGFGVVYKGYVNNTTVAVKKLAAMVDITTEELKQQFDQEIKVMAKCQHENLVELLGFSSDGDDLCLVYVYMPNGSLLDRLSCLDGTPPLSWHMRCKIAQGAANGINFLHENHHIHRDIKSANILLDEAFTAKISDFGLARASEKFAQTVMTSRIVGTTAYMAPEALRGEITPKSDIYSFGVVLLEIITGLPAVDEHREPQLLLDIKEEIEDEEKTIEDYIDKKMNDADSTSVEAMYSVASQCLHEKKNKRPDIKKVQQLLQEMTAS
inactive: saracatinib -0.026 | sotrastaurin -0.061 | alvocidib -0.106 | Tubastatin A 0.006 | [1] 0.162 | defactinib -0.022 | rucaparib 0.076 | [2] 0.01 | encorafenib 0.006 | [3] -0.071 | [4] 0.012 | filanesib -0.028 | zotarolimus 0.01 | idasanutlin 0.004 | alisertib -0.059 | [5] 0.104 | gefitinib 0.109 | [6] 0.007 | lapatinib -0.004 | pictilisib -0.099

MAP2K3 isoform 3 (UniProt P46734)
Sequence of UniProt P46734 (P46734 whole entry, looked up): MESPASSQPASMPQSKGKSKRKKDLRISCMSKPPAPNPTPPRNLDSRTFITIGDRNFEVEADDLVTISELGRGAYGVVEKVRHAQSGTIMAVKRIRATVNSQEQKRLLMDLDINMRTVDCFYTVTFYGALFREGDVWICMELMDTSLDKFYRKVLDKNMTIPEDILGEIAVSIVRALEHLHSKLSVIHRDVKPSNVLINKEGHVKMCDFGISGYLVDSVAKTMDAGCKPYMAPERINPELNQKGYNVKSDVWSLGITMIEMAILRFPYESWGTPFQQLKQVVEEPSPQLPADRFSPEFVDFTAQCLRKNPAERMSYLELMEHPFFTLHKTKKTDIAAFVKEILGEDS
inactive: saracatinib 0.024 | sotrastaurin 0.017 | alvocidib -0.029 | Tubastatin A -0.045 | [1] -0.025 | defactinib -0.063 | rucaparib 0.058 | [2] -0.061 | encorafenib -0.02 | [3] 0.003 | [4] 0.076 | filanesib 0.01 | zotarolimus -0.018 | idasanutlin -0.019 | alisertib 0.152 | [5] 0.166 | gefitinib -0.086 | [6] -0.022 | lapatinib -0.079 | pictilisib 0.07

KIAA1324L (UniProt A8MWY0)
Sequence of UniProt A8MWY0 (A8MWY0 whole entry, looked up): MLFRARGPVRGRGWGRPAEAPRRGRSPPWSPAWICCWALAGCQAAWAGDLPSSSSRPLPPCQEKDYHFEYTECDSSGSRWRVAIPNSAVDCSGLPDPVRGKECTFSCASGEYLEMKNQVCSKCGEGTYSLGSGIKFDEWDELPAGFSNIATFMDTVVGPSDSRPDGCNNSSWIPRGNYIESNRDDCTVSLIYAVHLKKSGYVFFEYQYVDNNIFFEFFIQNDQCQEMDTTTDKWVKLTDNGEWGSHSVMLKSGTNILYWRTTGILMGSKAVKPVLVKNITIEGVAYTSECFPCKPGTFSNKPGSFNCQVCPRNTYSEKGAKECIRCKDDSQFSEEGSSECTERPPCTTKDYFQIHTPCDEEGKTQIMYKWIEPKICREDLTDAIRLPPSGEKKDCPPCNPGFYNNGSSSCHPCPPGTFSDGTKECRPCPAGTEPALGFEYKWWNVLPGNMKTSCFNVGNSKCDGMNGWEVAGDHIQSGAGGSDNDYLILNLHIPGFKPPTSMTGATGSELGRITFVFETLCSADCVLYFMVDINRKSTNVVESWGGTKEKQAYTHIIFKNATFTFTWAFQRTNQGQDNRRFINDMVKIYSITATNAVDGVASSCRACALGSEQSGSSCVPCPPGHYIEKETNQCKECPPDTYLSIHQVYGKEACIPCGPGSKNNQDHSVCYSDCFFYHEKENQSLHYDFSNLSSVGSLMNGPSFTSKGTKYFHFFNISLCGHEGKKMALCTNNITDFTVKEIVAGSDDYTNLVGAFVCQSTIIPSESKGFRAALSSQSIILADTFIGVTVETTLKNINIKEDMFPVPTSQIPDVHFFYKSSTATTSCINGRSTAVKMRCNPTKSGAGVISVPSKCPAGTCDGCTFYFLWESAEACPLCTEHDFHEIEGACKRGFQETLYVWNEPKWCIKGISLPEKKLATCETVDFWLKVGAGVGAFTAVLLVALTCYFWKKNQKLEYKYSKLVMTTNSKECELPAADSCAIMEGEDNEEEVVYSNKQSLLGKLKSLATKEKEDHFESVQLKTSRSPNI
inactive: saracatinib 0.018 | sotrastaurin 0.014 | alvocidib -0.056 | Tubastatin A -0.017 | [1] -0.014 | defactinib 0.033 | rucaparib -0.021 | [2] 0.023 | encorafenib 0.015 | [3] 0.006 | [4] -0.03 | filanesib 0.091 | zotarolimus -0.09 | idasanutlin 0.07 | alisertib -0.013 | [5] 0.028 | gefitinib 0.109 | [6] 0.049 | lapatinib -0.026 | pictilisib 0.005
